# From PubChem BioAssay (EPA / NIEHS)
# Several values for one entry are separate records, joined by “and”; a condition that tells them apart may be missing. Identical values can stand only once. Results filed as inconclusive are left out. A structure can be active in one record and inactive in another. Activity calls are given as the source filed them. Rule for the calls: active = hit-call score of the fitted dose curve at least 0.9, where 1 is the maximum; inconclusive = response in the unintended direction; inactive = score below 0.9.
# Tests used:
# [1] = molecular target: human Serotonin, 5-Hydroxytryptamine Receptor 7 (5HT7), HTR7 (gene 3363) (UniProt P34969); assay: NVS_GPCR_h5HT7: NovaScreen (NVS) G Protein-Coupled Receptor Assay for human Serotonin, 5-Hydroxytryptamine Receptor 7 (5HT7) (AID 2283255);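 note: hits reduce specific radioligand binding relative to DMSO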
# Chain of human Serotonin, 5-Hydroxytryptamine Receptor 7 (5HT7), HTR7 (gene 3363) (P34969 whole entry, looked up): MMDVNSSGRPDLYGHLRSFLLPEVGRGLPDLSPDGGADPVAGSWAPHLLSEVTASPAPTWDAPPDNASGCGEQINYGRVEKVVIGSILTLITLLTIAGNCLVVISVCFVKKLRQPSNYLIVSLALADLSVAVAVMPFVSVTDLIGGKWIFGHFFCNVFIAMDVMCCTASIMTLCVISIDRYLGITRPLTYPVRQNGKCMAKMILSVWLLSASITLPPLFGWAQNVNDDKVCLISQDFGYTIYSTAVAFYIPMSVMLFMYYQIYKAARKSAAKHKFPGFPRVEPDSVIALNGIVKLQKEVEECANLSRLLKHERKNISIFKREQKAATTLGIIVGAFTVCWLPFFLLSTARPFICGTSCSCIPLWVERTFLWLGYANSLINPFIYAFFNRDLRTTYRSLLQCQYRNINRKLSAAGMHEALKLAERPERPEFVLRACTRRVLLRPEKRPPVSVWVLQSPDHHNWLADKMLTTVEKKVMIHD
# How it was run: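 Radioligand displacement on membranes from CHO cells expressing human 5HT7, 1 h incubation, filter-based scintillation counting. Primary screen used a single 25 uM concentration in duplicate; actives were followed up in concentration series.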
# [2] = molecular target: Type-1 angiotensin II receptor (Homo sapiens) (UniProt P30556); assay: NVS_GPCR_hAT1: NovaScreen (NVS) G Protein-Coupled Receptor Assay for human Angiotensin II receptor type 1 (AT1) (AID 2283263)
# Chain of Type-1 angiotensin II receptor (Homo sapiens) (P30556 whole entry, looked up): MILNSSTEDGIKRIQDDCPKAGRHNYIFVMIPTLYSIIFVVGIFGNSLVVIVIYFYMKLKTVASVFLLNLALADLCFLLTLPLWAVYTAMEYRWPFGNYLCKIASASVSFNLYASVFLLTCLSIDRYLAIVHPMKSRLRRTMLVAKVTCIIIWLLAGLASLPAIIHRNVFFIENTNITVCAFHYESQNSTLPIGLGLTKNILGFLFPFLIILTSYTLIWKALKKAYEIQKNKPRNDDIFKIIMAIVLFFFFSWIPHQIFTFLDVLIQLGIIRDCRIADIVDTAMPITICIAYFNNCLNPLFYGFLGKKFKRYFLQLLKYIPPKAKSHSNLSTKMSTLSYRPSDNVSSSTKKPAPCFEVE
# How it was run: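 Membranes from KAN-TS cells; radioligand competitive displacement, 3 h, filtration and scintillation counting. Single-point duplicate screen at 25 uM, then concentration-response up to 50 uM for hits; loss of signal fitted versus DMSO.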
# [3] = molecular target: human Endothelin Receptor Type A (ETA), EDNRA (gene 1909) (UniProt P25101); assay: NVS_GPCR_hETA: NovaScreen (NVS) G Protein-Coupled Receptor Assay for human Endothelin Receptor Type A (ETA) (AID 2283265)
# How it was run: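 Cell-free radioligand displacement using SH-SY5Y-derived protein, 3 h incubation, filter-based scintillation counting. Primary screen in duplicate at 25 uM; actives then run in concentration-response up to 50 uM; loss of binding fitted versus DMSO.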
# [4] = molecular target: human Dopamine Receptor D2 (DRD2), DRD2 (gene 1813) (UniProt P14416); assay: NVS_GPCR_hDRD2s: NovaScreen (NVS) G Protein-Coupled Receptor Assay for human Dopamine Receptor D2 (DRD2) (AID 2283266)
# Chain of human Dopamine Receptor D2 (DRD2), DRD2 (gene 1813) (P14416 whole entry, looked up): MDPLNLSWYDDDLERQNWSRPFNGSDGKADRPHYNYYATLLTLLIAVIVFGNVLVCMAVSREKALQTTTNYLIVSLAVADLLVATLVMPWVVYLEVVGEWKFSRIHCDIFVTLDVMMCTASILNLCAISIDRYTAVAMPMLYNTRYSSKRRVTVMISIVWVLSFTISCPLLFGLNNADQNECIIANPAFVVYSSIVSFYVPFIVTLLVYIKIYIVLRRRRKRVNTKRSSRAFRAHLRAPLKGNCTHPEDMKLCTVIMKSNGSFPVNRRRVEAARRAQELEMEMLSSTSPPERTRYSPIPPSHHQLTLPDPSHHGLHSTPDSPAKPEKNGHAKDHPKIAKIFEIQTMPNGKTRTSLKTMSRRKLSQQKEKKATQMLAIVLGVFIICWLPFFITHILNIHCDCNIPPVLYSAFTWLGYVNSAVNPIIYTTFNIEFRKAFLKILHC
# How it was run: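 Radioligand displacement used human DRD2 membranes extracted from CHO cells and was read by filter-based scintillation counting after 1.5 hours. Primary screening was in duplicate at 25 uM. Loss of signal versus DMSO was fitted, with concentration series in follow-up.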
# [5] = molecular target: human Histamine 1 Receptor (H1), HRH1 (gene 3269) (UniProt P35367); assay: NVS_GPCR_hH1: NovaScreen (NVS) G Protein-Coupled Receptor Assay for human Histamine 1 Receptor (H1) (AID 2283268)
# How it was run: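 Cell-free radioligand displacement at human H1 receptor, 1 h, filter scintillation counting; primary screen 25 uM in duplicate, hits in concentration series; loss of binding fitted vs DMSO.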
# [6] = molecular target: human Adenosine A1 Receptor (AdoRA1), ADORA1 (gene 134) (UniProt P30542); assay: NVS_GPCR_hAdoRA1: NovaScreen (NVS) G Protein-Coupled Receptor Assay for human Adenosine A1 Receptor (AdoRA1) (AID 2283254)
# Chain of human Adenosine A1 Receptor (AdoRA1), ADORA1 (gene 134) (P30542 whole entry, looked up): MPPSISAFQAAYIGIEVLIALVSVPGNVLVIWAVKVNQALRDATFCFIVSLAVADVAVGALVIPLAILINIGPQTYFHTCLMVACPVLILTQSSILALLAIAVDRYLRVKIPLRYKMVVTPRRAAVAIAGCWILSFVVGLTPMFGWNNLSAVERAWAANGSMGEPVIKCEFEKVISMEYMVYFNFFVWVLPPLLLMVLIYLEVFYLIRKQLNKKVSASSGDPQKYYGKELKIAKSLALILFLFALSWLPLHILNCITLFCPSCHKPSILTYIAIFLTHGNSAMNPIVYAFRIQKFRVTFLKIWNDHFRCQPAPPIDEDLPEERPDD
# How it was run: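 Hum. cortical membranes + radioligand, cmpd 1 h; filtration, scintillation count. Readout = decrease vs DMSO. Primary 25 uM dup; hits → conc. series.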
# [7] = molecular target: human Adenosine A2a Receptor (AdoRA2a), ADORA2A (gene 135) (UniProt P29274); assay: NVS_GPCR_hAdoRA2a: NovaScreen (NVS) G Protein-Coupled Receptor Assay for human Adenosine A2a Receptor (AdoRA2a) (AID 2283256)
# Chain of human Adenosine A2a Receptor (AdoRA2a), ADORA2A (gene 135) (P29274 whole entry, looked up): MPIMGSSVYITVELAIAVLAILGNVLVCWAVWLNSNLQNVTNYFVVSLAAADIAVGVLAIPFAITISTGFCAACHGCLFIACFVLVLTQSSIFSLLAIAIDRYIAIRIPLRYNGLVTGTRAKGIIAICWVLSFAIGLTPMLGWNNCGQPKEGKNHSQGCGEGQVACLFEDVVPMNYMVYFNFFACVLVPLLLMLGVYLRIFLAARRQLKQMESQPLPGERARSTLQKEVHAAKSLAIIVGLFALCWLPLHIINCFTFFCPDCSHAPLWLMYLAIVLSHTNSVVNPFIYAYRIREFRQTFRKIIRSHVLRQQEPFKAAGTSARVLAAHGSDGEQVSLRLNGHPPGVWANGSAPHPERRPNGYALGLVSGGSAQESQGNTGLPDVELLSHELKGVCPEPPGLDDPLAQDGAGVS
# How it was run: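 Radioligand displacement on HEK293-derived membrane protein, cell-free; filter-based scintillation counting 1.5 hours after dosing, loss of signal vs DMSO. Single-point duplicate screen at 25 uM, actives retested in concentration series.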
# [8] = molecular target: human Serotonin, 5-Hydroxytryptamine Receptor 6 (5HT6), HTR6 (gene 3362) (UniProt P50406); assay: NVS_GPCR_h5HT6: NovaScreen (NVS) G Protein-Coupled Receptor Assay for human Serotonin, 5-Hydroxytryptamine Receptor 6 (5HT6) (AID 2283253)
# How it was run: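 Radioligand binding to 5HT6 in HEK293-derived membranes, cell-free, 1 h after dosing; bound ligand measured by filter-based scintillation counting. Primary screen in duplicate at 25 uM; actives retested in concentration series.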
# [9] = molecular target: human Dopamine Receptor D4.4 (DRD4.4), DRD4 (gene 1815) (UniProt P21917); assay: NVS_GPCR_hDRD4.4: NovaScreen (NVS) G Protein-Coupled Receptor Assay for human Dopamine Receptor D4.4 (DRD4.4) (AID 2283264)
# How it was run: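 Radioligand displacement on human DRD4.4 from CHO-derived membranes, 1 hour incubation, bound counts read by filtration and scintillation. Primary screen in duplicate at 25 uM; actives followed up in concentration series.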
# [10] = molecular target: human Adrenergic, Alpha 2c Receptor (Adra2C), ADRA2C (gene 152) (UniProt P18825); assay: NVS_GPCR_hAdra2C: NovaScreen (NVS) G Protein-Coupled Receptor Assay for human Adrenergic, Alpha 2c Receptor (Adra2C) (AID 2283259)
# Chain of human Adrenergic, Alpha 2c Receptor (Adra2C), ADRA2C (gene 152) (P18825 whole entry, looked up): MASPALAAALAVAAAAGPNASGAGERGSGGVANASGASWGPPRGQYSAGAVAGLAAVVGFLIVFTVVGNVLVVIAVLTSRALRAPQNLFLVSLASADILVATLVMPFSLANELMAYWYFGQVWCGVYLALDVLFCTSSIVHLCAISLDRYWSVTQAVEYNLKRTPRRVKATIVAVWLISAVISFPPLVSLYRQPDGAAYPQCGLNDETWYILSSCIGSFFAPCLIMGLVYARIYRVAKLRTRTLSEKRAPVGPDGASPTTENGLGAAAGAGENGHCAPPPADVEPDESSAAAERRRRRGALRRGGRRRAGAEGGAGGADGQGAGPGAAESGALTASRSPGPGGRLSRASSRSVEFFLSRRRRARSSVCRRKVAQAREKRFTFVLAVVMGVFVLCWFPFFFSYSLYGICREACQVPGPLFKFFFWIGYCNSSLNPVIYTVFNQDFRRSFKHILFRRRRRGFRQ
# How it was run: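 Radioligand binding on Sf9-expressed receptor membranes, 1 h after chemical dosing, filter-based scintillation read-out. Loss of binding fitted positively versus DMSO; primary duplicate screen at 25 uM, actives retested in concentration series.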
# [11] = molecular target: Muscarinic acetylcholine receptor M1 (Homo sapiens) (UniProt P11229); assay: NVS_GPCR_hM1: NovaScreen (NVS) G Protein-Coupled Receptor Assay for human Muscarinic, M1 Receptor (AID 2283270)
# Chain of Muscarinic acetylcholine receptor M1 (Homo sapiens) (P11229 whole entry, looked up): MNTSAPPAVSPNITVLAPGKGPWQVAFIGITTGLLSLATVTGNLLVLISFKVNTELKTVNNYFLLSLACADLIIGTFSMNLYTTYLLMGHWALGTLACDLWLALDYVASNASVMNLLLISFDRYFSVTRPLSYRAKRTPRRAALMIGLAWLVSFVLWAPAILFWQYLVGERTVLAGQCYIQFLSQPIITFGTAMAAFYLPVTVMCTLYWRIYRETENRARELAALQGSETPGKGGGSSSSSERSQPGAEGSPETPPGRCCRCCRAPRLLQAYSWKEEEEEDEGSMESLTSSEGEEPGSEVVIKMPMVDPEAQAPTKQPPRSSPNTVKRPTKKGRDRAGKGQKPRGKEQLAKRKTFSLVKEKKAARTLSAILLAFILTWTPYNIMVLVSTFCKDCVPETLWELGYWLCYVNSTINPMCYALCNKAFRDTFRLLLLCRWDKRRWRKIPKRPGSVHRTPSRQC
# How it was run: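 Cell-free radioligand displacement using membrane protein extracted from CHO cells, read by filter-based scintillation counting 1 h after dosing. Loss of bound signal fitted versus DMSO; primary screen single concentration 25 uM in duplicate, actives followed by concentration series.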
# [12] = molecular target: guinea pig Opioid, Kappa 1 Receptor (OpiateK), OPRK1 (gene 100135587) (UniProt P41144); assay: NVS_GPCR_gOpiateK: NovaScreen (NVS) G Protein-Coupled Receptor Assay for guinea pig Opioid, Kappa 1 Receptor (OpiateK) (AID 2283252);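 note: radioligand displacement from kappa opioid receptor in guinea pig cerebellar membranes; active means reduced radioligand binding relative to DMSO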
# Chain of guinea pig Opioid, Kappa 1 Receptor (OpiateK), OPRK1 (gene 100135587) (P41144 whole entry, looked up): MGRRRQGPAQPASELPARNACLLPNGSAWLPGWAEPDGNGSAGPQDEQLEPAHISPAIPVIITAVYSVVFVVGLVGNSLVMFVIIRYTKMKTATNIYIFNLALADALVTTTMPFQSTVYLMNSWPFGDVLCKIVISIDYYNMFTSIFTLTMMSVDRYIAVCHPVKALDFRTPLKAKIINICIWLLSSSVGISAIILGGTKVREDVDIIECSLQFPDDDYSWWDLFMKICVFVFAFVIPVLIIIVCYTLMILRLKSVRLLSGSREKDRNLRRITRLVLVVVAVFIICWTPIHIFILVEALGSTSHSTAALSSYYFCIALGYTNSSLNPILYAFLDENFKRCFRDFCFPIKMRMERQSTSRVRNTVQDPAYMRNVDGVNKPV
# How it was run: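 Guinea pig cerebellar membranes were incubated with a radioligand for 2 h after compound addition; bound radioactivity was read by filter-based scintillation counting. Loss of specific binding relative to DMSO baseline defined activity; primary screen at 25 uM in duplicate.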
# [13] = molecular target: human Adrenergic, Beta 1 Receptor (Adrb1), ADRB1 (gene 153) (UniProt P08588); assay: NVS_GPCR_hAdrb1: NovaScreen (NVS) G Protein-Coupled Receptor Assay for human Adrenergic, Beta 1 Receptor (Adrb1) (AID 2283258)
# Chain of human Adrenergic, Beta 1 Receptor (Adrb1), ADRB1 (gene 153) (P08588 whole entry, looked up): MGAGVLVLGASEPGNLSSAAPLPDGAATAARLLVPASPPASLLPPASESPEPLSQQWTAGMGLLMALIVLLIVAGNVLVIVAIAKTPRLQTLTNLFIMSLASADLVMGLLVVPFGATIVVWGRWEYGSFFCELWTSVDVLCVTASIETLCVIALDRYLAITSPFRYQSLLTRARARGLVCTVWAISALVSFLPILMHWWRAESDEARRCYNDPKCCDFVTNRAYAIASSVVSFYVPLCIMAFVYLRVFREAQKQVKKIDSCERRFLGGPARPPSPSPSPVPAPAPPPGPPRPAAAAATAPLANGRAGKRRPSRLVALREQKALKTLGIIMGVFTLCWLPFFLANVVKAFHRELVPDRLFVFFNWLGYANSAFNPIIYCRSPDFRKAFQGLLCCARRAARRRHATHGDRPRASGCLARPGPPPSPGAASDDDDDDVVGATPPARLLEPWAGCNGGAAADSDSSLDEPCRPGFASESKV
# How it was run: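 Cell-free radioligand displacement on receptor from human neuroepithelioma cells; 2 h after dosing, filter-based scintillation counting. Primary screen in duplicate at 25 uM, actives retested in concentration series; loss of signal vs DMSO baseline.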
# [14] = molecular target: Beta-2 adrenergic receptor (Homo sapiens) (UniProt P07550); assay: NVS_GPCR_hAdrb2: NovaScreen (NVS) G Protein-Coupled Receptor Assay for human Adrenergic, Beta 2 Receptor (Adrb2) (AID 2283261)
# Chain of Beta-2 adrenergic receptor (Homo sapiens) (P07550 whole entry, looked up): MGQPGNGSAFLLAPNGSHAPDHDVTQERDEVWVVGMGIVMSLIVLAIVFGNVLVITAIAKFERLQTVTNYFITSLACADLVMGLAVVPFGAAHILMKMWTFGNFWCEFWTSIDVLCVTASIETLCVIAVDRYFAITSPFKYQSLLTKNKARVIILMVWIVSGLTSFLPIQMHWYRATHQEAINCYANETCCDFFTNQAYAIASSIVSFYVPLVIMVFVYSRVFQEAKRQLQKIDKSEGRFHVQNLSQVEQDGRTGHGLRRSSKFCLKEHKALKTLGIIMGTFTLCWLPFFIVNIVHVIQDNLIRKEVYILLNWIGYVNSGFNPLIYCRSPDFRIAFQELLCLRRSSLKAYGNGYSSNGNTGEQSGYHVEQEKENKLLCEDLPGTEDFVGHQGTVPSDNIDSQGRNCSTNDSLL
# How it was run: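 Filter-based radioligand binding using receptor prepared from CHO cells, 1 h incubation, scintillation counting. Primary screen in duplicate at 25 uM, actives retested in concentration series; loss of binding relative to DMSO.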
# [15] = molecular target: human Adrenergic, Beta 3 Receptor (Adrb3), ADRB3 (gene 155) (UniProt P13945); assay: NVS_GPCR_hAdrb3: NovaScreen (NVS) G Protein-Coupled Receptor Assay for human Adrenergic, Beta 3 Receptor (Adrb3) (AID 2283262)
# How it was run: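 Membranes from SK-N-MC cells pretreated with isoproterenol and 8-bromo-cAMP were used in a radioligand competitive displacement binding assay. Binding was read by filter-based scintillation counting 1 hour after dosing. Primary screening was in duplicate at 25 uM, with concentration series in follow-up.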
# [16] = molecular target: D(1A) dopamine receptor (Homo sapiens) (UniProt P21728); assay: NVS_GPCR_hDRD1: NovaScreen (NVS) G Protein-Coupled Receptor Assay for human Dopamine Receptor D1 (DRD1) (AID 2283269)
# Chain of D(1A) dopamine receptor (Homo sapiens) (P21728 whole entry, looked up): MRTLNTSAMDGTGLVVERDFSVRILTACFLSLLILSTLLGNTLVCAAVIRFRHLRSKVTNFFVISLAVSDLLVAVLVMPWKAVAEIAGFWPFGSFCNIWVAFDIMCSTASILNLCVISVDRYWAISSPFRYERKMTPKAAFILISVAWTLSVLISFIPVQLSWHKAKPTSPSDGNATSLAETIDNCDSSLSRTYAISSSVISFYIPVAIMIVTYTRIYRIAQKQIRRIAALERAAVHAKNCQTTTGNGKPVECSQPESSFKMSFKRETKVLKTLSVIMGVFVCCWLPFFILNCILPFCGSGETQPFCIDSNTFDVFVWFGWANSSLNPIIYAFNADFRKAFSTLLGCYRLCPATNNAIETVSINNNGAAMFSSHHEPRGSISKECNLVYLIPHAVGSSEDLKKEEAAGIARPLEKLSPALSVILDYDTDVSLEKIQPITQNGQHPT
# How it was run: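 HEK293-derived receptor preparation; radioligand competitive displacement; 1 h; filtration + scintillation counting. DMSO = negative control/baseline. Primary: 25 uM, duplicate; secondary: concentration–response for actives.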
# [17] = molecular target: human Leukotriene B4 Receptor 1 (LTB4-BLT1), LTB4R (gene 1241) (UniProt Q15722); assay: NVS_GPCR_hLTB4_BLT1: NovaScreen (NVS) G Protein-Coupled Receptor Assay for human Leukotriene B4 Receptor 1 (LTB4-BLT1) (AID 2283271)
# How it was run: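 Radioligand displacement binding on receptor extracted from human neutrophils, cell-free, 1 h after dosing; filter-based scintillation counting. Primary screen in duplicate at 25 uM, actives retested in concentration-response up to 50 uM; loss of signal versus DMSO.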
# [18] = molecular target: human Endothelin Receptor Type B (ETB), EDNRB (gene 1910) (UniProt P24530); assay: NVS_GPCR_hETB: NovaScreen (NVS) G Protein-Coupled Receptor Assay for human Endothelin Receptor Type B (ETB) (AID 2283267)
# How it was run: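 Human astrocytoma cell membranes; radioligand competitive binding read by filter scintillation counting 4 hours after dosing. Single-concentration duplicate screen at 25 uM, then singleton concentration-response up to 50 uM; loss of signal versus DMSO.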
structure (smiles),measurement,setting,value
S=C(S)NCCNC(=S)S.[Mn+2].[S-]C([S-])=NCCN=C([S-])[S-].[Zn+2],AC50,[1],2.48 µM (active) and 5.86 µM (active) and 2.62 µM (active)
same,outcome,[1],inactive
same,outcome,[2],inactive
same,outcome,[3],inactive
same,outcome,[4],inactive
same,outcome,[5],inactive
COC(=O)c1cccc(C)c1S(=O)(=O)NC(=O)Nc1nc(OCC(F)(F)F)nc(N(C)C)n1,AC50,[6],10.4 µM (active)
same,AC50,[7],6.04 µM (active)
O=C(c1ccc(O)cc1O)c1ccc(O)cc1O,AC50,[8],4.96 µM (active)
same,AC50,[6],11 µM (active)
same,outcome,[7],inactive
same,outcome,[9],inactive
CCOC(=O)[C@H](C)Oc1ccc(Oc2nc3ccc(Cl)cc3o2)cc1,outcome,[10],inactive
same,outcome,[11],inactive
c1ccc2[nH]c(-c3cscn3)nc2c1,AC50,[7],4.91 µM (active)
N[C@@H](Cc1cc(I)c(Oc2ccc(O)c(I)c2)c(I)c1)C(=O)O,AC50,[8],6.06 µM (active)
same,AC50,[6],0.554 µM (active)
CC(C)(c1ccc(O)cc1)c1ccc(O)cc1,outcome,[12],inactive
same,AC50,[6],11.9 µM (active) and 1.83 µM (active)
same,outcome,[1],inactive
same,outcome,[13],inactive
same,outcome,[10],inactive
same,outcome,[14],inactive
same,outcome,[15],inactive
same,outcome,[16],inactive
same,outcome,[17],inactive
CCCCCOC(=O)COc1cc(N2C(=O)C3=C(CCCC3)C2=O)c(F)cc1Cl,outcome,[6],inactive
CCCCCCC(C)OC(=O)COc1nc(F)c(Cl)c(N)c1Cl (stereo not drawn),outcome,[1],inactive
same,outcome,[2],inactive
same,AC50,[16],25 µM (active)
CC(C)CCCCCCc1ccc(O)cc1,outcome,[7],inactive
same,AC50,[13],38 µM (active)
same,AC50,[16],25 µM (active)
C#C[C@]1(O)CC[C@H]2[C@@H]3CCC4=CC(=O)CC[C@@H]4[C@H]3CC[C@@]21CC,outcome,[18],inactive
CC1(C)C(C=C(Cl)Cl)C1C(=O)OCc1cccc(Oc2ccccc2)c1 (stereo not drawn),outcome,[1],inactive
same,outcome,[16],inactive
COCCO,outcome,[2],inactive
O=C(O)C1(C(=O)Nc2ccc(Cl)cc2Cl)CC1,outcome,[17],inactive
CCCCC(CC)CN1C(=O)C2C3C=CC(C3)C2C1=O (stereo not drawn),outcome,[14],inactive
CCCOC(=O)c1ccc(C(=O)OCCC)nc1,AC50,[7],15.2 µM (active)
CC(C)(C)[C@@H](O)[C@@H](Cc1ccc(Cl)cc1)n1cncn1,outcome,[12],inactive
CCOC(=O)NCCOc1ccc(Oc2ccccc2)cc1,outcome,[11],inactive
CCOC(=O)COc1cc(-n2ncc(C(F)(F)F)c(C)c2=O)c(F)cc1Cl,outcome,[5],inactive
